ChEMBL document CHEMBL1157539, “Thousands of chemical starting points for antimalarial lead identification” (Nature, 2010)
Values joined by “and” are separate entries in the source; they are usually repeats but may differ in a detail not shown here. Identical values can stand only once.

Experiments:
Assay type in all cases: functional
Plasmodium falciparum [1] = experiment: GSK_TCMDC: Inhibition of Plasmodium falciparum 3D7 in whole red blood cells, using parasite LDH activity as an index of growth. Test compounds present at 2uM
Plasmodium falciparum [2] = experiment: GSK_TCMDC: Inhibition of Plasmodium falciparum Dd2 in whole red blood cells, using parasite LDH activity as an index of growth. Test compounds present at 2uM
HepG2 = experiment: GSK_TCMDC: Percent inhibition of human HepG2 cell line. Test compounds present at 10uM.

SMILES | Inhibition (Plasmodium falciparum [1]) | Inhibition (Plasmodium falciparum [2]) | Inhibition (HepG2)
Oc1ccc2[nH]cc(C3=CCN(CCc4ccccc4)CC3)c2c1 | 96% | 60% | 11%
Br.CCCCCCCSc1ccc(CC(C)NCC(O)c2cccc(Cl)c2)cc1 (stereo not given) | 100% | 99% | 94%
CCCCCCC(C)(C)c1cc(O)c2c(c1)OC(C)(C)c1ccncc1-2.Cl | 95% | 99% | 4%
O=C(NC1CCC(CN2CCC(c3c[nH]c4ccccc34)CC2)CC1)[C@H]1Cc2ccccc2CN1 (stereo not given in full) | 89% | 35% | 29%
CC(=O)N(Cc1cccc(-c2cccc(CNCCc3ccccc3)c2)c1)C1CCN(Cc2ccccc2)CC1.O=C(O)C(F)(F)F | 100% | 57% | 22%
CC(C)CNCc1ccc(-c2cccc(CN(C(=O)CCC3CCCC3)C3CCN(Cc4ccccc4)CC3)c2)cc1.O=C(O)C(F)(F)F | 100% | 92% | 62%
Br.COc1ccc(CC(C)NCC(O)c2cccc(C(F)(F)F)c2)cc1F (stereo not given) | 91% | 65% | 0%
CCOC(=O)c1c(CN2CCN(C)CC2)n(Cc2ccccc2)c2cc(Br)c(O)cc12 | 100% | 46% | 11%
CC(Cc1ccc(NC(=O)[C@@H](C)NCCc2cccc(Cl)c2)cc1)NCCc1cccc(Cl)c1.Cl (stereo not given in full) | 99% | 54% | 99%
CC(Cc1ccc(OCc2ccccc2)c(Cl)c1)NCC(O)c1cccc(C(F)(F)F)c1 (stereo not given) | 97% | 95% | 0%
CO/C=C(/C(=O)OC)c1ccccc1Oc1cc(Oc2ccccc2C#N)ncn1 [AZOXYSTROBIN] | 98% | 98% | 7%
COC(=O)c1ccc(CC(C)NCC(O)c2cccc(C(F)(F)F)c2)cc1.Cl (stereo not given) | 97% | 87% | 0%
O=C(NC1CCC(CN2CCC(c3c[nH]c4ccccc34)CC2)CC1)c1cc2ccccc2o1 (stereo not given) | 94% | 14% | 34%
Cc1csc(-c2ccc3[nH]cc(C4=CCN(C)CC4)c3c2)n1 | 93% | 78% | 10%
COc1cccc(C(=O)C2CC2CN2CC=C(c3c(C)[nH]c4ccccc34)CC2)c1 (stereo not given) | 92% | 87% | 13%
O=C(/C=C/c1ccccc1Cl)NC1CCC(CN2C3CCC2CC(c2c[nH]c4ccccc24)C3)CC1 (stereo not given) | 100% | 98% | 56%
CN1C(=O)OC[C@@H]1Cc1ccc2[nH]cc(C3=CCN(Cc4ccccc4)CC3)c2c1 | 86% | 66% | 4%
CCOC(C(=O)OCCN(C(C)C)C(C)C)(c1ccccc1)c1ccccc1 | 97% | 4% | 4%
CCOC(=O)CCCN1C(=O)CN=C(c2ccccc2)c2cc(Cl)ccc21 | 97% | 47% | 54%
CS(=O)(=O)Nc1ccc2[nH]cc(C3CCN(CC4CCC(NC(=O)/C=C/c5ccc(Cl)c(Cl)c5)CC4)CC3)c2c1 (stereo not given) | 100% | 86% | 22%

SMILES | Inhibition (Plasmodium falciparum [1]) | Inhibition (Plasmodium falciparum [2]) | Inhibition (HepG2)
COc1ccc(CCNCc2ccc3nc(N)cc(C)c3c2)cc1 | 100% | 86% | 23%
CS(=O)(=O)Nc1ccc2c(C3CCN(CC4CCN(C(=O)/C=C/c5ccc(Cl)c(Cl)c5)CC4)CC3)c[nH]c2c1 | 99% | 70% | 28%
CNCCCCCCOc1ccc(CC(C)NCC(O)c2cccc(C(F)(F)F)c2)cc1.Cl (stereo not given) | 100% | 79% | 99%
Br.CCOC(=O)c1ccc(CC(C)NCC(O)c2cccc(C(F)(F)F)c2)cc1 (stereo not given) | 100% | 98% | 5%
CCCCCCC(C)c1cc(O)c2c(c1)OC(C)(C)c1ccncc1-2.Cl (stereo not given) | 100% | 61% | 0%
Cl.N=c1c2c(n(Cc3ccc(Cl)cc3Cl)c3c1CCC3)CCCC2 | 94% | 73% | 0%
Cl.O=C(CNC1CCCCC1)c1ccc(O)c(O)c1 | 100% | 99% | 61%
CC[C@H]1CN2CC[C@H]1C[C@H]2[C@H](O)c1cc(-c2ccc(OC(F)(F)F)cc2)nc2ccc(OC)cc12.Cl | 98% | 99% | 24%
Cl.Cl.c1ccc2c(NCCCCCCNc3c4ccccc4nc4ccccc34)c3ccccc3nc2c1 | 99% | 80% | 60%
COc1cccc(CN2CCC(CCOC(c3ccccc3)c3ccc(Cl)cc3)CC2)c1O (stereo not given) | 99% | 100% | 22%
CCN(Cc1ccccc1)CC(O)c1ccc(Cl)c(Cl)c1.Cl (stereo not given) | 96% | 71% | 2%
O=C(NC1CCC(CN2CCC(c3c[nH]c4ccccc34)CC2)CC1)c1cc(-c2ccc(F)cc2F)ccc1O (stereo not given) | 100% | 100% | 30%
O=C(/C=C/c1cc(F)c(F)cc1F)N1CCC(CN2CCC(c3c[nH]c4ccccc34)CC2)CC1 | 93% | 3% | 26%
Cc1cccc2c(C3CCN(CC4CCC(NC(=O)/C=C/c5ccc(Cl)c(Cl)c5)CC4)CC3)c[nH]c12 (stereo not given) | 92% | 49% | 97%
CC(Cc1ccc(C(C)(C)C)cc1)NCC(O)c1ccccc1.Cl (stereo not given) | 94% | 89% | 5%
O=S(=O)(NC1CCC(CN2CCC(c3c[nH]c4ccccc34)CC2)CC1)c1ccc(Cl)c(Cl)c1 (stereo not given) | 97% | 32% | 36%
Cc1ccc(C[C@@H](C)NC[C@H](O)c2cccc(C(F)(F)F)c2)cc1.O=C(O)/C=C/C(=O)O | 100% | 79% | 10%
Cc1cccc2[nH]cc(C3CCN(CC4CCC(NC(=O)/C=C/c5ccc(Cl)c(Cl)c5)CC4)CC3)c12.Cl (stereo not given) | 100% | 97% | 88%
Cl.N[C@@H](CCN1CCC(c2cccc(O)c2)CC1)Cc1ccc(F)c(F)c1 | 92% | 0% | 25%
COc1cc2nc(N(C)C3CCN(Cc4ccccc4)CC3)nc(N)c2cc1OC | 99% | 93% | 19%

SMILES | Inhibition (Plasmodium falciparum [1]) | Inhibition (Plasmodium falciparum [2]) | Inhibition (HepG2)
CC[C@H]1CN2CC[C@H]1C[C@@H]2[C@H](O)c1ccnc2ccc(O)cc12 | 94% | 0% | 0%
C=C[C@H]1CN2CC[C@H]1C[C@H]2[C@H](O)c1cc(-c2ccc(Cl)cc2)nc2ccc(OC)cc12.Cl | 99% | 98% | 38%
O=C(NC1CCC(CN2CCC(c3c[nH]c4ccccc34)CC2)CC1)c1cc(-c2ccccc2Cl)n(-c2cccc(Cl)c2)n1 (stereo not given) | 95% | 24% | 58%
CC(=O)C1(c2ccccc2)CCN(CCC2(c3ccc(Cl)c(Cl)c3)CN(C(=O)C3CCCC3)CCO2)CC1 (stereo not given) | 88% | 70% | 11%
Br.CC(Cc1ccc(CSC(C)C)cc1)NCC(O)c1cccc(Cl)c1 (stereo not given) | 98% | 98% | 11%
CC(=O)Nc1ccc(CN2CCC(N(C)c3ccc(NC(=O)c4cccc(C)c4)cc3)CC2)cc1.O=C(O)C(F)(F)F | 91% | 50% | 0%
O=C(Nc1ccccc1Cl)NC1CCC(CN2CCC(c3c[nH]c4ccccc34)CC2)CC1 (stereo not given) | 100% and 98% | 34% and 31% | 32% and 37%
S=C(NCC1CCCCC1)NC1CCC(CN2CCC(c3c[nH]c4ccccc34)CC2)CC1 (stereo not given) | 88% | 10% | 29%
COc1ccc(C(=O)C2CC2CN2CC=C(c3c[nH]c4cccc(Br)c34)CC2)cc1.O=C(O)C(F)(F)F (stereo not given) | 88% | 67% | 32%
CC[C@H]1C[N+]2([O-])CC[C@@H]1C[C@H]2[C@H](O)c1cc(-c2ccccc2)nc2ccc(OC)cc12 | 99% | 97% | 0%
C/C=C1\CN2CC[C@H]1C[C@H]2[C@H](O)c1ccnc2ccc(OC)cc12.O=S(=O)(O)O | 99% | 61% | 0%
O=C(/C=C/c1ccc(Cl)c(Cl)c1)N1CCC(CN2CCC(c3c(Br)[nH]c4ccccc34)CC2)CC1 | 100% | 99% | 41%
COc1ccc(OC)c(C=CC(=O)NC2CCC(CN3CCC(c4c[nH]c5ccccc45)CC3)CC2)c1 (stereo not given) | 98% | 62% | 43%
O=C(C=Cc1ccccc1Br)NC1CCC(CN2CCC(c3c[nH]c4ccccc34)CC2)CC1 (stereo not given) | 100% | 57% and 32% | 36% and 43%
CC(Cc1ccc(OCCCCOc2ccccc2)cc1)NCCC1CCCN1C (stereo not given) | 99% | 98% | 100%
O=C(NC1CCC(CN2CCC(c3c[nH]c4ccccc34)CC2)CC1)c1[nH]c(=O)[nH]c(=O)c1F (stereo not given) | 99% | 59% | 5%
O=C(C=Cc1ccc(F)c(Br)c1)N1CCC(CN2CCC(c3c[nH]c4ccccc34)CC2)CC1 | 100% | 9% | 39%
Cc1ccc(CC(C)NCC(O)c2cccc([N+](=O)[O-])c2)cc1 (stereo not given) | 97% | 85% | 0%
O=C(/C=C/c1ccc(O)cc1)NC1CCC(CN2CCC(c3c[nH]c4ccccc34)CC2)CC1 (stereo not given) | 99% | 51% | 21%
CC(C)CNCc1cccc(-c2ccc(CN(C(=O)NC3CCCCC3)C3CCN(Cc4ccccc4)CC3)cc2)c1.O=C(O)C(F)(F)F | 97% | 51% | 27%
